RGS7-Gao reg – RGS7-Galphao binding modulators, primary screen, biochemical, multiplexed bead flow cytometry; actives lie on both sides; 220,000 compounds, 0.35% hits; AID 1439, 2008; binding response (% of control), % at 10 µM; Guanine nucleotide-binding protein G(o) subunit alpha (Homo sapiens), P09471; in the data active = binding response below about 49% or above about 150%; inconclusive = no clear call, values can overlap the other calls; inactive = in between;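 also: fluorescent Galphao held in activated GDP-AlF4 state binding bead-coupled RGS7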
Target sequence (P09471 whole entry, looked up): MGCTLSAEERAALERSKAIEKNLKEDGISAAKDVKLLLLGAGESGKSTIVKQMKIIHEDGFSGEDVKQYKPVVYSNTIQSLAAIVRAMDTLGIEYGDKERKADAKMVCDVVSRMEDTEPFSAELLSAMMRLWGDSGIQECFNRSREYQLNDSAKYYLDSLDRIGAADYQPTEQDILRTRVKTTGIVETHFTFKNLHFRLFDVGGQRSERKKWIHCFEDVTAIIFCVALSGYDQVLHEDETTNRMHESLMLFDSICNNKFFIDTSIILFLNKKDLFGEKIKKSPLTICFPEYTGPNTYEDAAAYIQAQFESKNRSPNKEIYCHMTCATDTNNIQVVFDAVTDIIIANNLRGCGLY
Avidin fluor – green autofluorescence of compounds with avidin beads – biophysical, 488/530 nm, flow cytometry, artefact control, profiling panel; fluorescence (KMESF) at 10 µM; compound fluorescence 488/530 nm; active compounds read high; 220,000 compounds, 0.38% hits; AID 1775, 2009; in the data active = fluorescence above about 47
GSH bead fluor – compound fluorescence on glutathione beads, profiling panel, artefact control, biophysical, 488/530 nm, flow cytometry. fluorescence (KMESF) at 10 µM. GSH beads flow cytometry, compound fluorescence 488/530 nm; active compounds read high. 190,000 compounds, 0.25% hits. AID 1776, 2009; in the data active = fluorescence above about 89;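 also: glutathione beads carrying GST-tagged Bcl family fusion proteins plus one bare bead set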
RGS8-Gao reg – RGS8-Galphao binding modulators, primary screen, biochemical, multiplexed bead flow cytometry. actives lie on both sides. 220,000 compounds, 0.34% hits. response (percent of control binding), % at 10 µM. Guanine nucleotide-binding protein G(o) subunit alpha (Homo sapiens), P09471; in the data active = response below about 60% or above about 140%; inactive = in between;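 also: Galphao activated as the GDP aluminium fluoride complex binding bead-coupled RGS8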
RGS16-Gao – modulators of RGS16 binding to Galphao, primary screen, biochemical, human proteins, multiplexed bead flow cytometry. binding response (% of control), % at 10 µM. bead-based flow cytometry RGS16-Galphao binding, fluorescence; actives lie on both sides. 220,000 compounds, 0.38% hits;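 also: Galphao activated by GDP with aluminum fluoride before binding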
Target sequence (O15492 whole entry, looked up): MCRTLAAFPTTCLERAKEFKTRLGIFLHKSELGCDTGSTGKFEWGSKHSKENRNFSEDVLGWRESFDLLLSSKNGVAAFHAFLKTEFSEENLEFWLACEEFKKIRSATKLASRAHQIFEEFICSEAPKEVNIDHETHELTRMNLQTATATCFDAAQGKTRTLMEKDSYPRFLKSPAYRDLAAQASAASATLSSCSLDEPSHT
Target sequence (P09471 whole entry, looked up): as the sequence (P09471 whole entry, looked up) above
RGS4-Gao reg – modulators of RGS4 binding to Galphao, primary screen, biochemical, multiplexed bead flow cytometry; Guanine nucleotide-binding protein G(o) subunit alpha (Homo sapiens), P09471; actives lie on both sides; binding response (% of control), % at 10 µM; 220,000 compounds, 0.33% hits; in the data active = binding response below about 49% or above about 150%; inactive = in between;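 also: fluorescent Galphao activated with aluminum fluoride binding bead-coupled RGS4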
RGS-Gao – modulators of RGS–Galpha-o binding, primary screen, biochemical, multiplexed beads, flow cytometry, RGS4/7/8/16/19. shares compounds with RGS16-Gao. multiplexed bead flow cytometry. RGS4–Galpha-o binding response, % at 10 µM. 1,600 compounds, 99% hits. AID 1504, 2009;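 also: fluorescently labeled Galpha-o bound to GDP with aluminium fluoride binding biotinylated RGS beads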
Biotin-avidin – disruption of biotin probe capture by avidin, counter-screen for RGS protein interaction modulators, biochemical, flow cytometry, bead-based; streptavidin beads, fluorescein-biotin binding; 1,700 tested, under 10 active; inhibition, % at 10 µM; shares compounds with RGS16-Gao;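 active = inhibition above 50%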;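 also: median green fluorescence of gated singlet beads compared with DMSO control wells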
RGS8-Gao single – RGS8-Galphao binding modulators, confirmation, biochemical, multiplexed bead flow cytometry, single concentration; shares compounds with RGS16-Gao; bead-based flow cytometry RGS8-Galphao binding, fluorescence; actives lie on both sides; binding response (% of control), % at 10 µM; 1,700 compounds, 3% hits; AID 1836, 2009; in the data active = binding response below about 72% or above about 130%; inactive = in between;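 also: Galphao activated as GDP AlF4 complex before binding bead RGS8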
RGS7-Gao confirm – RGS7-Galphao binding modulators, confirmation, biochemical, multiplexed bead flow cytometry, single concentration | response (percent of control binding), % at 10 µM | AID 1837, 2009 | bead-based flow cytometry RGS7-Galphao binding; actives lie on both sides | 1,700 compounds, 7.8% hits | shares compounds with RGS16-Gao; in the data active = response below about 75% or above about 130%; inactive = in between;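 also: fluorescent Galphao activated with GDP and aluminum fluoride binding bead-coupled RGS7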
RGS16-Gao conf – modulators of RGS16-Galphao protein binding, confirmation, biochemical, single concentration, multiplexed bead flow cytometry; shares compounds with RGS16-Gao; bead-based flow cytometry; actives lie on both sides; response (% of control binding), % at 10 µM; 1,700 compounds, 4% hits; AID 1838, 2009; in the data active = response below about 74% or above about 130%; inactive = in between;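 also: Galphao activated as the GDP aluminium fluoride complex binding bead-coupled RGS16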
RGS4-Gao single – modulators of RGS4-Galphao protein binding, confirmation, biochemical, single concentration, multiplexed bead flow cytometry; binding response (% of control), % at 10 µM; AID 1840, 2009; 1,700 compounds, 4% hits; shares compounds with RGS16-Gao; actives lie on both sides; in the data active = binding response below about 74% or above about 130%; inactive = in between
RGS19-Gao single – regulators of RGS19-Galphao binding, confirmation, biochemical, single point, multiplexed bead flow cytometry | bead-based flow cytometry RGS19-Galphao binding; actives lie on both sides | response (percent of control binding), % at 10 µM | shares compounds with RGS16-Gao | 1,700 compounds, 5% hits; in the data active = response below about 50% or above about 160%; inactive = in between
Numbers stand for hits; 0 = inactive; ? = inconclusive; - = not tested or not shown; [ ] = another dose, or the depositor's remark. A selection: hits, their analogues and other compounds. The true share with any hit is near 1.2%. Unless noted, no rule for the calls is given here.

SMILES | RGS7-Gao reg | Avidin fluor | GSH bead fluor | RGS8-Gao reg | RGS16-Gao | RGS4-Gao reg | RGS-Gao | Biotin-avidin | RGS8-Gao single | RGS7-Gao confirm | RGS16-Gao conf | RGS4-Gao single | RGS19-Gao single
OC12CCCCC1C(c1ccc3c(c1)OCO3)N(Cc1ccccc1F)CC2 (stereo not given) | 158.4[activator] | 130 | 0 | 0 | 0 | 0 | 113.4 | 0 | 0 | 0 | 0 | 0 | 0
COc1cccc(NC(=O)NCCc2ccc(Cl)cc2)c1 | 0 | 0 | 0 | 0 | 0 | 0 | - | - | - | - | - | - | -
COc1ccc(CC(=O)OCC(=O)NCc2ccccc2Cl)cc1OC | 162[activator] | 0 | 0 | 159[activator] | 176[activator] | 160[activator] | - | 0 | 0 | 0 | 0 | 0 | 0
Cc1cc(=S)cc(C)n1CCO | 0 | 0 | 0 | 53.4 | 0 | 0 | 100.0 | 0 | 0 | 0 | 0 | 0 | 0
CC1CN(CC(O)COC(c2ccc(Cl)cc2)c2ccc(Cl)cc2)CC(C)O1 (stereo not given) | 0 | 0 | 0 | 0 | 0 | 0 | - | - | - | - | - | - | -
CCCc1nc2ccc(NC(=O)NCCC(=O)OCC)cc2c(=O)n1Cc1ccc(Cl)cc1 | 0 | 0 | 0 | 0 | 8.6 | 0 | 89 | 0 | 0 | 0 | 0 | 0 | 0
COc1ccccc1NS(=O)(=O)c1cc(Cl)ccc1OC | 0 | 0 | 0 | 144[activator] | 0 | 0 | 125 | 0 | 0 | 0 | 0 | 0 | 0
COc1ccccc1OCc1nc(C#N)c(N2CCCC2)o1 | 13.3 | 0 | 0 | 16.4 | 0 | 21.6 | - | 0 | 0 | 0 | 0 | 0 | 0
Nc1c(C(=O)NCC2CCCO2)sc2nc3c(c(-c4ccco4)c12)CC/C3=C\c1ccco1 (stereo not given) | 44 | 0 | 0 | 0 | 0 | 0 | 73 | 0 | 70 | 52 | 70 | 0 | 24
S=C(NCC1CCCCC1)Nc1cccnc1 | 0 | 0 | 0 | 0 | 0 | 0 | - | - | - | - | - | - | -
CCN(CC)c1ccc2cc(-c3nnc(-c4ccccc4)o3)c(=O)oc2c1 | 0 | 0 | 0 | 0 | 0 | 0 | - | - | - | - | - | - | -
Cc1ccc(NC(=O)CSc2ccc(-c3ccc4c(c3)OCO4)nn2)cc1F | 0 | 0 | 0 | 0 | 0 | 0 | - | - | - | - | - | - | -
O=C(NCC1CCCO1)C(c1cccs1)N(Cc1ccccc1Cl)C(=O)c1ccc(-c2ccccc2)[nH]1 (stereo not given) | 0 | 0 | 0 | 0 | 178[activator] | 0 | 99 | 0 | 0 | 0 | 0 | 0 | 0
CCOC(=O)c1cccc2c1-c1ccccc1/C2=N/O | 0 | 0 | 0 | 0 | 0 | 0 | - | - | - | - | - | - | -
O=C(CCC1CCCCC1)Nc1cccnc1 | - | - | 0 | - | - | - | - | 0 | 0 | 0 | 0 | 0 | 0
C=C(C)Cn1c(C2CC(=O)N(c3ccccc3F)C2)nc2ccccc21 (stereo not given) | 0 | 0 | 0 | 0 | 0 | 0 | - | - | - | - | - | - | -
Cc1ccc(OCC(=O)NNC(=O)C(=O)N2CCCC2)c(C)c1 | 0 | 0 | 0 | 0 | 244[activator] | 0 | 118 | 0 | 0 | 0 | 0 | 0 | 0
CCCCc1c(O)nc(N2CCN(Cc3ccccc3)CC2)[nH]c1=O | 0 | 0 | 0 | 0 | 0 | 0 | - | - | - | - | - | - | -
COc1ccc(CNC(N)=O)cc1OC | 0 | 0 | 0 | 0 | 0 | 0 | - | - | - | - | - | - | -
Cc1cccc(/C(N)=N/OC(=O)Cc2ccccc2)c1 | 0 | 0 | 0 | 0 | 0 | 0 | - | - | - | - | - | - | -
COc1c(F)c(F)c(C(=O)Nc2ccc(N3CCN(Cc4ccccc4)CC3)cc2)c(F)c1F | 0 | 0 | 0 | 175.1[activator] | 0 | 0 | 141.3 | 0 | 0 | 0 | 0 | 0 | 0
CCCc1cc(N2CCCC(C(=O)NCc3ccc4c(c3)OCO4)C2)n2ncnc2n1 (stereo not given) | - | - | 0 | 0 | - | - | - | 0 | 0 | 0 | 0 | 0 | 0
N#Cc1cc(-c2ccccc2)cnc1Sc1ccc(Cl)cc1 | 0 | 0 | 0 | 0 | 0 | 0 | - | - | - | - | - | - | -
CN1C(=O)CSc2ccc(NC(=O)N3CCC(N4CCCCC4)CC3)cc21 | 0 | 0 | 0 | 0 | 278[activator] | 0 | 109 | 0 | 0 | 64 | 0 | 0 | 0
CN(C)CCNC(=O)c1ccc2c(c1)N(Cc1ccc(F)cc1)CCS2 | 0 | 0 | 0 | 60 | 0 | 44 | - | 0 | 0 | 0 | 0 | 0 | 0
SMILES | RGS7-Gao reg | Avidin fluor | GSH bead fluor | RGS8-Gao reg | RGS16-Gao | RGS4-Gao reg | RGS-Gao | Biotin-avidin | RGS8-Gao single | RGS7-Gao confirm | RGS16-Gao conf | RGS4-Gao single | RGS19-Gao single
Nn1c(SCc2ccccc2F)nnc1-c1cccnc1 | ? | 0 | - | 0 | 0 | 0 | - | - | - | - | - | - | -
O=C(C/C=N\OCc1ccc([N+](=O)[O-])cc1)Nc1ccc(Br)cc1 | 157[activator] | 0 | 0 | 0 | 0 | 0 | 106 | 0 | 0 | 0 | 0 | 0 | 0
COC(=O)c1ccc2c(=O)[nH]c(CSc3nnc(C(F)(F)F)n3C)nc2c1 | 0 | 0 | 0 | 0 | 15.5 | 0 | 90.3 | 0 | 0 | 0 | 0 | 0 | 0
Cc1nc2ccccc2c(=O)n1/N=C/c1ccccc1 | 0 | 0 | 0 | 0 | 0 | 0 | - | - | - | - | - | - | -
O=C(Cn1nnc(-c2ccc(Cl)cc2)n1)NCc1ccco1 | 0 | 0 | 0 | 0 | 0 | 0 | - | - | - | - | - | - | -
O=C(O)CCCNC(=O)c1cncc(O)c1 | 0 | 0 | 0 | 0 | 0 | 0 | - | - | - | - | - | - | -
CCCc1nc(SCC(=O)c2ccc(OC)cc2)c2ccccc2n1 | - | - | 0 | - | - | - | - | 0 | 0 | 0 | 0 | 0 | 0
Cn1c(=O)c2cc(S(=O)(=O)NC(C(=O)NCc3ccccn3)c3ccccc3)ccc2n(C)c1=O (stereo not given) | 0 | 0 | 0 | 0 | 0 | 0 | - | - | - | - | - | - | -
